PfG6PD inh: PfG6PD (Plasmodium falciparum) enzyme inhibition. hit rate 0.78% among 350,000. inhibition, % at 20 µM. PfGluPho enzyme, NADPH resazurin-diaphorase fluorescence. AID 504690;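 active = inhibition reaching at least a set limit at 20 µM in the primary screen, cut at about 59% in these data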
PfM18AAP inh: PfM18AAP enzyme inhibition; inhibition, % at 7.35 µM; hit rate 1.2% among 290,000; recombinant PfM18AAP, H-Glu-NHMec fluorogenic cleavage;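 active = inhibition above the campaign mean inhibition over all tested compounds plus 3 SD, cut at about 28% in these data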
APOBEC3G inh: blocks human APOBEC3G single-stranded DNA deamination. Q9HC16. recombinant A3G, ssDNA deamination FAM/TAMRA fluorescence. inhibition, % at 20 µM. hit rate 0.28% among 330,000. AID 493012;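 active = inhibition of at least 40% at 20 µM, with no more than 30% in the related APOBEC3A deaminase screen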
Target sequence (Q9HC16 whole entry, looked up): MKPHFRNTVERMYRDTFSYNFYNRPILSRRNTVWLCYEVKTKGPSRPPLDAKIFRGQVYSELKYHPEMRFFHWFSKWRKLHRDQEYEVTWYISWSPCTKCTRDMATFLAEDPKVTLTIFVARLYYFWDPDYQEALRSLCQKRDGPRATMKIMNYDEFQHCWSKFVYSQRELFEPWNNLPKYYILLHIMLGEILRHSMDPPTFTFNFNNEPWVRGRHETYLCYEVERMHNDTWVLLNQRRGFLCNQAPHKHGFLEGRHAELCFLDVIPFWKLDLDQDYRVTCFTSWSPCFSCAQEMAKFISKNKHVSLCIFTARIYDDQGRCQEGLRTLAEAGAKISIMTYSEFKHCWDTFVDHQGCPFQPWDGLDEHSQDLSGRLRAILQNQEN
APOBEC3A inh: human APOBEC3A DNA deaminase inhibition; P31941; recombinant A3A, FAM/TAMRA ssDNA deamination fluorescence; inhibition, % at 20 µM; hit rate 0.41% among 330,000;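 active = at least 40% inhibition at 20 µM here, with at most 30% in a related deaminase screen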
Target sequence (P31941 whole entry, looked up): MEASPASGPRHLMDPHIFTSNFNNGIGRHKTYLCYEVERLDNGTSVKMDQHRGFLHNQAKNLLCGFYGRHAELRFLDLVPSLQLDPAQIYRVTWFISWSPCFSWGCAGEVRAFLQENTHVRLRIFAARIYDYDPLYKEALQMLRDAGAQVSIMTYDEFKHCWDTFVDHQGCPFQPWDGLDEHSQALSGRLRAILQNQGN
Yeast superoxide: caloric restriction mimetics inhibiting age-related superoxide in yeast; S. cerevisiae aged cells, superoxide DHE fluorescence; hits give low values; superoxide response (% of plate mean), % at 10 µM; hit rate 0.18% among 330,000; AID 2690;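 active = superoxide response under a set limit, about three screen SD below normal, cut at about 65% in these data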;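 also: yeast aged for seven days with compound at 30 °C before DHE staining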
PfGluPho conf: PfG6PD inhibition, single-dose confirmed; recombinant PfGluPho, NADPH-diaphorase-resazurin fluorescence; shares compounds with PfG6PD inh; AID 504753; inhibition, % at 20 µM; hit rate 34% among 2,400;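 active = inhibition of at least 50% at 20 µM in any single replicate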
Diaph ctr 10uM: counter-screen for P. falciparum G6PD inhibitors: diaphorase inhibitors, oxidizers; inhibition, % at 20 µM; shares compounds with PfG6PD inh; AID 504862; hit rate 39% among 820; diaphorase-coupled resazurin reduction, fluorescence, NADPH 10 uM;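 active = average inhibition reaching 50% or more with the compound at 20 µM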;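 also: resorufin red fluorescence formed as diaphorase reduces resazurin using NADPH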
Diaphorase 30uM: diaphorase inhibition or oxidation at 30 uM NADPH; AID 504863; Diaphorase/resazurin coupled assay, resorufin fluorescence; shares compounds with PfG6PD inh; inhibition, % at 20 µM; hit rate 29% among 820;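 active = inhibition averaging 50% or more, tested at 20 µM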
Large screens that a line does not name were inactive (follow-up assays come after a bar, where shown). Only some compounds are listed: those with a hit (about 2.4% of all), similar ones and a draw of the others.

O=C1CN(S(=O)(=O)c2cccc(C(=O)O)c2)c2ccccc2N1	none
COc1ccc(NC(=O)NNC(=O)c2cc(C3CC3)nc3ccccc23)c(OC)c1	none
CC1(C)CC(=O)C2=C(C1)NC1=C(C(=O)c3ccccc31)C2c1ccc(Cl)cc1 (stereo unspecified)	PfG6PD inh 68 | PfGluPho conf inactive
CCCOc1ccc(/C=C/C(=O)OCC(=O)N(C)c2c(N)n(Cc3ccccc3)c(=O)[nH]c2=O)cc1OCC	none (no result: PfM18AAP inh)
CCOc1ccc2ccccc2c1/C=N/NC(=O)c1ccncc1	PfG6PD inh 72 | PfGluPho conf 66 | Diaph ctr 10uM 61 | Diaphorase 30uM inactive
NCc1cc2c3c(c1)CCCN3CCC2	none
COCCn1nnnc1C(c1cc2cc(OC)c(OC)cc2[nH]c1=O)N1CCN(c2ccc(O)cc2)CC1 (stereo unspecified)	PfG6PD inh 65.4, PfM18AAP inh 28.3 | PfGluPho conf 55.6 | Diaph ctr 10uM inactive | Diaphorase 30uM inactive
O=C(COC(=O)CNS(=O)(=O)c1cccc(Br)c1)NC(=O)Nc1ccc2c(c1)OCCO2	none (no result: APOBEC3G inh, APOBEC3A inh)
CNC(=O)NC(=O)COC(=O)c1cccc(S(=O)(=O)N2CC3(C)CC2CC(C)(C)C3)c1 (stereo unspecified)	none (no result: PfM18AAP inh)
CN(C)C(=S)NC(=S)Nc1ccc2ccccc2c1	PfG6PD inh 70.8 (no result: PfM18AAP inh, APOBEC3G inh, APOBEC3A inh, Yeast superoxide) | PfGluPho conf inactive
CC(=O)c1ccc(NS(=O)(=O)c2cccc3cccnc23)cc1	none (no result: PfM18AAP inh, APOBEC3G inh, APOBEC3A inh, Yeast superoxide)
CC1(OC(=O)CCc2ccccc2)C(=O)C=C2C=C(c3ccc(C#N)cc3)N(C(CO)CO)C=C2C1=O (stereo unspecified)	PfG6PD inh 65 (no result: PfM18AAP inh) | PfGluPho conf inactive
Cc1ccc(Nc2n[nH]c(=S)s2)cc1F	PfG6PD inh 72 (no result: PfM18AAP inh, APOBEC3G inh, APOBEC3A inh, Yeast superoxide) | PfGluPho conf inactive
COc1ccc(-c2cn3c4c(sc3n2)CCCC4)cc1	PfG6PD inh 93 | PfGluPho conf inactive
Cc1[nH][nH]c(=O)c1N=Nc1ccccc1Cl	none
Cc1cc(C)c(NS(=O)(=O)c2cccc3cccnc23)c(C)c1	none | PfGluPho conf inactive
O=[N+]([O-])c1ccc(-c2nc3ccc([N+](=O)[O-])cc3[nH]2)cc1	PfG6PD inh 86 | PfGluPho conf inactive
COc1ccc(-c2cn3c(C)c(C(=O)Nc4ccncc4)sc3n2)cc1	PfG6PD inh 65 | PfGluPho conf inactive
O=C1C(=Cc2ccccc2O)SC(=S)N1CCCN1CCOCC1	PfG6PD inh 71 (no result: PfM18AAP inh, APOBEC3G inh, APOBEC3A inh, Yeast superoxide) | PfGluPho conf inactive
Cc1ccc(NC(=O)CN(C)C(=O)Cc2c[nH]c3ccccc23)cc1	none (no result: PfM18AAP inh)
CC(C)N(CCn1c(SCC(=O)Nc2cccnc2Cl)nc2ccccc2c1=O)C(C)C	none (no result: PfM18AAP inh)
NS(=O)(=O)c1ccc(NC(=S)N2CCN(c3ccccc3Cl)CC2)cc1	none
CC(C)N(C(=O)N1CCN(c2ccnc3cc(Cl)ccc23)CC1)C(C)C	none (no result: Yeast superoxide)
COc1ccc(OC)c(NC(=O)Nc2ccccc2C)c1	none
O=C(c1ccc2nc(-c3ccco3)c(-c3ccco3)nc2c1)N1CCN(c2ncccn2)CC1	PfG6PD inh 69 | PfGluPho conf inactive
O=c1[nH]ncn1-c1ccccc1C(F)(F)F	none
COCCN=c1scc(-c2ccccc2)n1/N=C/c1c[nH]c2ccccc12	none
CC(=O)Nc1cccc(NC(=O)CSc2nnc3ccc(-c4ccncc4)nn23)c1	none (no result: PfM18AAP inh)
CC1(OC(=O)CCc2ccccc2)C(=O)C=C2C=C(c3ccc(C#N)cc3)N(C3CCCCC3)C=C2C1=O (stereo unspecified)	PfG6PD inh 75 (no result: PfM18AAP inh) | PfGluPho conf inactive
CCOC(=O)c1sc(N(Cc2ccccc2)C(=O)CCl)nc1C	none
Cc1ccc(S(=O)(=O)/C(C#N)=C/c2c(N3CCN(C)CC3)nc3ccccn3c2=O)cc1	none
CSCCOC(=O)C1=C(C)Nc2ccc(C)cc2S1	PfG6PD inh 59.5 | PfGluPho conf inactive
O=C(COC(=O)/C=C/c1ccco1)NCCN1C(=O)CSC1=O	none (no result: PfM18AAP inh, APOBEC3G inh, APOBEC3A inh, Yeast superoxide)
O=S(=O)(Nc1cccc2ccccc12)c1ccccc1	none
CCn1c([N+](=O)[O-])nc2c1c(=O)[nH]c(=O)n2C	PfG6PD inh 67 (no result: APOBEC3G inh, APOBEC3A inh, Yeast superoxide) | PfGluPho conf 52 | Diaph ctr 10uM inactive | Diaphorase 30uM inactive
Cc1ccc(S(=O)(=O)Oc2cccc(/C=N/Nc3ccc(C(=O)O)cc3)c2)cc1	PfG6PD inh 97.6 | PfGluPho conf 67.1 | Diaph ctr 10uM 60.3 | Diaphorase 30uM inactive
COc1cccc(OCCNc2cc(Cl)ccc2[N+](=O)[O-])c1	PfG6PD inh 63 | PfGluPho conf inactive
COc1ccccc1CN(Cc1cc2cc3c(cc2[nH]c1=O)OCCO3)Cc1nnnn1Cc1ccco1	none
CCOC(=O)C1=C(C)NC(C)=C(C(=O)OCC)C1C(=O)OCC(=O)NCc1ccccc1OC	none (no result: PfM18AAP inh)
Clc1ccc2nc(COc3ccccc3)[nH]c2c1	none
COc1ccc(-n2c(C)cc(C(=O)CSc3nnc(-c4ccoc4C)n3C)c2C)cc1	PfG6PD inh 67 | PfGluPho conf inactive
NNC(=O)CN1C(c2ccccc2Br)=Nc2ccc(Br)cc2C1c1ccccc1 (stereo unspecified)	PfG6PD inh 88 | PfGluPho conf 60 | Diaph ctr 10uM 54 | Diaphorase 30uM inactive
O=C(Nc1ccc2nc(-c3ccco3)c(-c3ccco3)nc2c1)N1CCN(c2ccccn2)CC1	PfG6PD inh 81, APOBEC3A inh 43 | PfGluPho conf inactive
CC(=O)N1CCN(c2ccc(NC(=O)c3ccc4c(c3)OCCO4)cc2Cl)CC1	PfG6PD inh 67.2 | PfGluPho conf inactive
COc1ccc2ccccc2c1/C=N/NC(=O)CC1(C)OCCCO1	none
CC(NC(=O)CSc1ncn[nH]1)c1ccc(Cl)cc1Cl (stereo unspecified)	none (no result: Yeast superoxide)
COc1ccc(-n2ncc3c2CC(C)(C)CC3NC(=O)c2cn[nH]c2)cc1 (stereo unspecified)	none
Cc1cccc[n+]1CC(=O)Nc1ccccc1	none
Cc1cccc(OCCN2C(=O)C(=O)c3cc(C)ccc32)c1	none
COC(=O)c1sc(NC(=S)NNC(=O)c2c(Br)c(C)nn2C)c(C(=O)OC)c1C	PfG6PD inh 61.3 | PfGluPho conf inactive
O=C(Nc1nnc(S(=O)(=O)N2CCCC2)s1)c1cccc([N+](=O)[O-])c1	PfG6PD inh 97 | PfGluPho conf 77 | Diaph ctr 10uM 50 | Diaphorase 30uM inactive

Source: PubChem
